Reference: PubChem BioAssay (NCATS)
Results filed as inconclusive are left out. Active and inactive are the calls of the source. Unless noted, calls come from the whole dose curve; as a rule, active = well fitted curve in the direction sought with a large enough effect; inconclusive = small, poorly fitted or top-dose-only effect, or another doubt; inactive = no such curve, though single readings can be large; an effect the other way counts as inactive or inconclusive.

Experiments:
[1] = biological target: Cytochrome P450 3A4 (Homo sapiens) (UniProt P08684); experiment: qHTS Assay for Activators of Cytochrome P450 3A4 (AID 885); note: nearly all actives have a fitted effect of over 65% in size
Procedure, shortened: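 20nM CYP3A4 + 25uM Luciferin-PPXE (=KM), 200mM KPO4; cpd 10 min RT; NADPH regen, 60 min RT; stop w/ detection buffer, 20 min; luminescence. Normalized to 57 uM ketoconazole.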

[2] = Confirmation and Secondary Assay for Modulators of Hemoglobin Beta Chain Splicing at IVS2 654 locus (AID 910);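 note: HeLa cells stably carrying EGFP split by mutant beta-globin IVS2-654 intron; % of control where 0% means no effect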
Procedure, shortened: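 HeLa cells stably expressing EGFP interrupted by β-globin IVS2-654 intron, seeded overnight in Opti-MEM/2% FCS, then treated 2 days at 37 °C. Restored splicing read as total peak GFP intensity per well by laser scanning cytometry (488 nm excitation, 500–520 nm emission); 500 nM antisense PNA as control.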

[3] = Confirmation and Secondary Assay for Modulators of Hemoglobin Beta Chain Splicing at IVS2 705 locus (AID 930);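 note: HeLa cells stably expressing the EGFP-705 splicing reporter; GFP fluorescence per well restored by corrected splicing of the IVS2-705 intron in EGFP; % of control where 0% means no effect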
Procedure, shortened: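 First, HeLa EGFP-705 cells are seeded at 500/well in Optimem with 2% FCS and left overnight. Next, compound or DMSO is added for 2 days. Finally wells are laser-scanned and total peak GFP intensity scored.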

[4] = qHTS Assay for Lipid Storage Modulators (AID 1519; calls by dose curve); conditions: Drosophila S3 cells, BODIPY lipid droplet/cell ratio, laser cytometry, cells loaded with oleic acid
Procedure, shortened: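 Cells seeded at 5,000 per well were treated with compounds over a concentration series and loaded with oleic acid (400 uM, as added). Lipid droplet fluorescence (488 nm excitation, 500-530 nm channel) was read by laser-scanning cytometry and normalized to 20 uM Triacsin C.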

[5] = biological target: Ubiquitin carboxyl-terminal hydrolase 1 (Homo sapiens) (UniProt O94782); experiment: Inhibitors of USP1/UAF1: Pilot qHTS (AID 504865); note: nearly all actives have a fitted effect of over 35% in size; note: potency is the fitted concentration of half-maximal effect
Procedure, shortened: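 In 50mM HEPES pH 7.8 containing 0.5mM EDTA, 1mM TCEP, 0.1 mg/ml BSA and 0.01% Tween-20, 1nM USP1/UAF1 is exposed to compound for 15 min, then Ub-Rho (150nM final) is added and fluorescence is read over time.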

[6] = AP1 Signaling Pathway (AID 357; active = well fitted curve in either direction with a large enough effect, not every such curve was filed as active; note: % is set by controls: 0 for no effect and ±100 for the full control effect); conditions: ME-180 AP-1-bla reporter, EGF-induced, beta-lactamase ratio, 5 h; at 7.69 µM (top of the series) unless noted
Procedure, shortened: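 AP-1-bla ME-180 cells with beta-lactamase reporter under AP-1 response element, stimulated with EC50 EGF; compounds titrated, 5 hours at 37 degrees Celsius. CCF4 read at 460/530 nm ratio; positive and negative modulators judged by AC50.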

[7] = biological target: Cytochrome P450 1A2 (Homo sapiens) (UniProt P05177); experiment: p450-cyp1a2 (AID 410; calls by dose curve; note: potency is the fitted concentration of half-maximal effect;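 for activity change, negative = inhibition: -100% = full effect of reference inhibitor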)
Procedure, shortened: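 Luminescent readout of luciferin formed from Luciferin-ME by human CYP1A2; data normalized against complete inhibition by 57 uM furafylline. Enzyme 20nM, substrate 100uM at Km, 100mM KPO4 buffer, 60 min reaction at room temperature.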

[8] = Stat Signaling Pathway (AID 446; active = well fitted curve in either direction with a large enough effect, not every such curve was filed as active;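 note: ME-180 cervical cancer cells given 40 pM IL-6 alongside compound; SIE-controlled beta-lactamase reporter measured as 460/530 nm FRET emission ratio; % is set by controls: 0 for no effect and ±100 for the full control effect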); conditions: ME-180 SIE beta-lactamase reporter, IL-6 stimulated, 5 h; at 7.69 µM (top of the series) unless noted
Procedure, shortened: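 ME-180 SIE-bla cells; overnight plating; cpd + IL-6 40 pM, 5 h, 37 C; LiveBLAzer 2.5 h RT; 460/530 nm emission ratio. Normalized to 300 pM IL-6 and 125 nM JAK inhibitor controls.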

[9] = biological target: Glucocorticoid receptor (Homo sapiens) (UniProt P04150); experiment: GR-GFP Redistribution (AID 450;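 active = compounds whose dose series gives a full or clear partial fitted curve of increased nuclear translocation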; note: potency is the fitted concentration of half-maximal effect); conditions: U2OS GR-GFP nuclear translocation, laser cytometry, 2 h
[10] = biological target: Glucocorticoid receptor (Homo sapiens) (UniProt P04150); experiment: GR-EFC Redistribution (AID 451; calls by dose curve; note: potency is the fitted concentration of half-maximal effect); conditions: CHO-K1 GR-EFC translocation, beta-gal luminescence, 2 h
Procedure, shortened: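 CHO-K1 cells expressing nuclear EA and GR-ED fragments of b-gal; compounds titrated up to 46 uM final, 2 h at 37 C. GR nuclear translocation read as complemented b-gal luminescence after 1 h RT detection.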

[11] = biological target: Mitogen-activated protein kinase 10 (Mus musculus) (UniProt Q61831); experiment: JNK3 AlphaScreen Assay (AID 530; active = well fitted curve in either direction with a large enough effect, not every such curve was filed as active;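 note: kinase came from lysate of stimulated human HepG2 cells; signal reports phosphorylation of biotinylated GST-cJun 1-79 at Ser73 with 10 µM ATP; % is set by controls: 0 for no effect and ±100 for the full control effect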)
Procedure, shortened: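 Pre-activated (IL-1β/TNFα) JNK3 in HepG2 lysates phosphorylates biotin-GST-cJun(1-79), 10 uM ATP; anti-phospho-cJun(Ser73) AlphaScreen read at room temperature, pH 7.6 Tris buffer. Compounds pre-incubated 15 min as titrations.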

[12] = biological target: 3',5'-cyclic-AMP phosphodiesterase 4B (Homo sapiens) (UniProt Q07343); experiment: qHTS Assay for Inhibitors of PDE-IV (AID 607; active = well fitted activation curve with a large enough effect in the main read-out, with a control signal flat, not every such curve was filed as active; note: % of control where 0% means no effect)
Procedure, shortened: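 ACTOne HEK293 cells carry a modified cAMP-gated CNG channel and express endogenous PDE4; plated 1000 cells/well, compounds up to 22.9 uM final. Membrane-potential dye fluorescence (ex 535/em 590) was read; parental cells received 10 uM forskolin + 100 uM RO 20-1724.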

[13] = biological target: Cytochrome P450 3A4 (Homo sapiens) (UniProt P08684); experiment: qHTS Assay for Inhibitors and Substrates of Cytochrome P450 3A4 (AID 884); note: nearly all actives have a fitted effect of over 50% in size; note: potency is the fitted concentration of half-maximal effect
Procedure, shortened: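 20 nM human CYP3A4 with 25 uM Luciferin-PPXE (at KM) in 200 mM KPO4, preincubated 10 min with compound; NADPH regeneration started a 60 min RT reaction. Luciferin detected by luminescence, normalized to 57 uM ketoconazole as full inhibition.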

[14] = biological target: Lysosomal acid glucosylceramidase (Homo sapiens) (UniProt P04062); experiment: Glucocerebrosidase-p2 (AID 348; in the data active = potency below about 10 µM; note: potency is the fitted concentration of half-maximal effect); conditions: purified GBA, blue fluorogenic substrate, 40 min
Procedure, shortened: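 Compounds titrated from 0.6 nM upwards against 0.2 nM enzyme in pH 5.9 citric acid/KH2PO4, taurocholate, tween-20; blue fluorogenic substrate 80 uM, 40 min room temperature, stopped and read Ex 365/Em 440 for AC50.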

[15] = NFAT Signaling Pathway (AID 444; active = well fitted curve in either direction with a large enough effect, not every such curve was filed as active;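 note: carbachol stimulus at about its EC50 of 1 µM final; % is set by controls: 0 for no effect and ±100 for the full control effect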); conditions: Jurkat NFAT-bla M1, carbachol, beta-lactamase ratio, 5 h; at 7.69 µM (top of the series) unless noted
Procedure, shortened: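 Jurkat cells with NFAT-driven β-lactamase reporter and co-expressed M1 receptor, stimulated with carbachol (final 1 uM, ~EC50), compound titration, 5 h at 37 °C. CCF4 loaded 1 h at RT; 460/530 nm ratio gave %activity and AC50.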

[16] = biological target: Cytochrome P450 2C19 (Homo sapiens) (UniProt P33261); experiment: qHTS Assay for Inhibitors and Substrates of Cytochrome P450 2C19 (AID 899); note: potency is the fitted concentration of half-maximal effect; nearly all actives have a fitted effect of over 60% in size
Procedure, shortened: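 5 nM human CYP2C19 with 10uM Luciferin-H EGE (at KM) in 50mM KPO4, compound preincubated 10 min at 37C, then NADPH regeneration for 60 min at 37C. Luciferin read by luminescence after detection reagent; normalized to 57uM ketoconazole as full inhibition.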

[17] = biological target: Dual specificity protein kinase CLK4 (Homo sapiens) (UniProt Q9HAZ1); experiment: qHTS Assay for Inhibitors of CDC-like Kinase 4 (ADP-FP Assay) (AID 1795);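 note: recombinant human CLK4 phosphorylating RS repeat peptide at 1 µM ATP; % is set by controls: 0 for no effect and ±100 for the full control effect; nearly all actives have a fitted effect of over 60% in size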
Procedure, shortened: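 Clk4 6.25 nM; RS peptide 100 uM; ATP 1 uM; 25 mM Tris pH 7.5, 10 mM MgCl2; 1 h reaction. ADP detected via antibody/orange tracer FP displacement; TG003 positive control.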

[18] = measured here: cell count channel max response
[19] = measured here: lipid channel max response

Ubiquitin carboxyl-terminal hydrolase 1 (Homo sapiens), sequence (O94782 whole entry, looked up): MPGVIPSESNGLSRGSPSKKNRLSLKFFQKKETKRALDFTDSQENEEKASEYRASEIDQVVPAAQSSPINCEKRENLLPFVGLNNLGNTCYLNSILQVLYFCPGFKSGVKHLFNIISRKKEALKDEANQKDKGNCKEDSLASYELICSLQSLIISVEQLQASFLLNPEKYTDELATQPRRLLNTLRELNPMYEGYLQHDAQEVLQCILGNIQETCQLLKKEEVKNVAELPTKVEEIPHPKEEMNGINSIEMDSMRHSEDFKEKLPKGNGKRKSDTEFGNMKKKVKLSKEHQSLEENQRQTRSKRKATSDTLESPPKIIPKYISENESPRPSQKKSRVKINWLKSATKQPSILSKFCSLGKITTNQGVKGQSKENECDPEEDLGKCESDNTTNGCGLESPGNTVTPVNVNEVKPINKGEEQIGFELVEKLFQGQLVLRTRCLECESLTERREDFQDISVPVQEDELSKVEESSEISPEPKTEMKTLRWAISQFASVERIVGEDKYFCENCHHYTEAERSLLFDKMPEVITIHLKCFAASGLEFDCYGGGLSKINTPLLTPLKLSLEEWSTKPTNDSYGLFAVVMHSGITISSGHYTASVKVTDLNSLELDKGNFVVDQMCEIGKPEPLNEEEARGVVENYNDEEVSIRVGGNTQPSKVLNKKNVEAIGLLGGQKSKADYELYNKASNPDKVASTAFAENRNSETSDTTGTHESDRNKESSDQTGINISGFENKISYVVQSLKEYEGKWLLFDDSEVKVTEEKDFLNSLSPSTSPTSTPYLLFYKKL
Glucocorticoid receptor (Homo sapiens), sequence (P04150 whole entry, looked up, the tested form may be a part): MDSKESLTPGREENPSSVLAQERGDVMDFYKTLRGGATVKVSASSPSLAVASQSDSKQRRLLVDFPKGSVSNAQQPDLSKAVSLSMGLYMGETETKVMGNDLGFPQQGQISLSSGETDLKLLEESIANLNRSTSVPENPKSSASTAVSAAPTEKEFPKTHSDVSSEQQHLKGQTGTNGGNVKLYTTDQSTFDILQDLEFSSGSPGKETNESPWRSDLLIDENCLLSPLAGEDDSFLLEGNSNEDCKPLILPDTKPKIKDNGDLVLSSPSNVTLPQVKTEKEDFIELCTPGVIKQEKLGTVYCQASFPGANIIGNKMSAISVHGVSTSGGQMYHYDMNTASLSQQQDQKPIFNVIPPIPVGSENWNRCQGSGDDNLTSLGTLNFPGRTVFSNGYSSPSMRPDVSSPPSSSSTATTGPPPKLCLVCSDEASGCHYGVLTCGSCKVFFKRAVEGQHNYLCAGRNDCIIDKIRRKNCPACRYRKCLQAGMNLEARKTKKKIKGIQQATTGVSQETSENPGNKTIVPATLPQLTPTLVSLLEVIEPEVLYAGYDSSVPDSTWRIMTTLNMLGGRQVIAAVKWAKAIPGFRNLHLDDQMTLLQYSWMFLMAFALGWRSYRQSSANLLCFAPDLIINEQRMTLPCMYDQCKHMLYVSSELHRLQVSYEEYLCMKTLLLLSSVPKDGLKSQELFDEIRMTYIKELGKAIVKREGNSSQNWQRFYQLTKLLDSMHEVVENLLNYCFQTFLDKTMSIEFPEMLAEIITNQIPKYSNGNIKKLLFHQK
Cytochrome P450 3A4 (Homo sapiens), sequence (P08684 whole entry, looked up): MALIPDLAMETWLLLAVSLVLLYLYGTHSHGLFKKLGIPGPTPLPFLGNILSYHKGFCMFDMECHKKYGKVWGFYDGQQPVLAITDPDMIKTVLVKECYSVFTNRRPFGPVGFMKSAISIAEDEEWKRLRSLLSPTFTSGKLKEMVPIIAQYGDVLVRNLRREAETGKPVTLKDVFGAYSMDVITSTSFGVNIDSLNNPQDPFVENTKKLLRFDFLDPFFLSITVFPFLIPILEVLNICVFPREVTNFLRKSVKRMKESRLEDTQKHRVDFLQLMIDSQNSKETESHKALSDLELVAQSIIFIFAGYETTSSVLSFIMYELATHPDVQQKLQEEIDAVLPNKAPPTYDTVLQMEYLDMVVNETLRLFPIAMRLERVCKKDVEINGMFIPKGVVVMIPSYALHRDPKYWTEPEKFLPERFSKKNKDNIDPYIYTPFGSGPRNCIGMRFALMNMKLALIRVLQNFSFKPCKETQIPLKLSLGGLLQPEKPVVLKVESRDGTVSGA
Cytochrome P450 1A2 (Homo sapiens), sequence (P05177 whole entry, looked up): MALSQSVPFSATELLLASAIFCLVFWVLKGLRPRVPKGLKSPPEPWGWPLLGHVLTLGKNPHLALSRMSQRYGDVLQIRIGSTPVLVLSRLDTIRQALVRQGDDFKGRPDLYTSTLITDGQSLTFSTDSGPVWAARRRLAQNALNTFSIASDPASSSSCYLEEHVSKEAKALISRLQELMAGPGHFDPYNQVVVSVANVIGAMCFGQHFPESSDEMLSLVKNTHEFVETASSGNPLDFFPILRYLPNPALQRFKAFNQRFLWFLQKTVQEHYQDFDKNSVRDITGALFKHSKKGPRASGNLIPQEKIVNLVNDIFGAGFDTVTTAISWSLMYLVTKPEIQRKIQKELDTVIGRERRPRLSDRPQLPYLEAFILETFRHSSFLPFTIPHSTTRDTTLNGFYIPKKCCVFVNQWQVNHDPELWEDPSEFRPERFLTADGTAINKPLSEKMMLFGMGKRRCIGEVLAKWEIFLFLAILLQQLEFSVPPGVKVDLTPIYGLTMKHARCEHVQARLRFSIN
Cytochrome P450 2C19 (Homo sapiens), sequence (P33261 whole entry, looked up): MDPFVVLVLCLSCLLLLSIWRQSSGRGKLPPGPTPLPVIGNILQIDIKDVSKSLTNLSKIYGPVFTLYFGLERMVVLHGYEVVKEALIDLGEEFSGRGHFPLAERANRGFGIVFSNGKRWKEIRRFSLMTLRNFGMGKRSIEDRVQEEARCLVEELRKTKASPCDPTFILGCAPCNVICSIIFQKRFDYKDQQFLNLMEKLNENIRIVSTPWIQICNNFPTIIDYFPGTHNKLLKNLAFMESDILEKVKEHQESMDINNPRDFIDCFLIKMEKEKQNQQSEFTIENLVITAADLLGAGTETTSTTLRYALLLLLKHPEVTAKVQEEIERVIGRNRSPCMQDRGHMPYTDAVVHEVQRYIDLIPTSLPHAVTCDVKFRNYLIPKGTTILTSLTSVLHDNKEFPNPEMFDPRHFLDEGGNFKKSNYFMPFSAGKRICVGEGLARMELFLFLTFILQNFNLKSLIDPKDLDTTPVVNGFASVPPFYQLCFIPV
3',5'-cyclic-AMP phosphodiesterase 4B (Homo sapiens), sequence (Q07343 whole entry, looked up): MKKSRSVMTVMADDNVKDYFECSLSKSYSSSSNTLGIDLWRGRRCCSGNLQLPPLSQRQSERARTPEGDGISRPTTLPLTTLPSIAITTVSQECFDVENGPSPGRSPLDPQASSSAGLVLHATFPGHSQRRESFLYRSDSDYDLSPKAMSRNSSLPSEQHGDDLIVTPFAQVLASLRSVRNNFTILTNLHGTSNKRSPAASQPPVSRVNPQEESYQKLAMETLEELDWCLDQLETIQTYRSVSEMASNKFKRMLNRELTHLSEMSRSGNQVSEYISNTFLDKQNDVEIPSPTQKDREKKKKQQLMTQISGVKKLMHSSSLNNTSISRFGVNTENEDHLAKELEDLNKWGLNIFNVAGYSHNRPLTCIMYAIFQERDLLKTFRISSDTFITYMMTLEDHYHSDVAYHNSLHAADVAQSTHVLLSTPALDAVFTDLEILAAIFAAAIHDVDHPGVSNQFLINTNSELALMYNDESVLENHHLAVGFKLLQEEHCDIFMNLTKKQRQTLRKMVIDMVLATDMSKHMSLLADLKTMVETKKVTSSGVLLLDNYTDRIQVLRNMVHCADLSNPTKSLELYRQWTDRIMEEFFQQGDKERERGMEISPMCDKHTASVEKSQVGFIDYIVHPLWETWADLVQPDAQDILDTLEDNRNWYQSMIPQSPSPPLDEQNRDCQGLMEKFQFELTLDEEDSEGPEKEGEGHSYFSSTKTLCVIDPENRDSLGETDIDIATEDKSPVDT
Lysosomal acid glucosylceramidase (Homo sapiens), sequence (P04062 whole entry, looked up): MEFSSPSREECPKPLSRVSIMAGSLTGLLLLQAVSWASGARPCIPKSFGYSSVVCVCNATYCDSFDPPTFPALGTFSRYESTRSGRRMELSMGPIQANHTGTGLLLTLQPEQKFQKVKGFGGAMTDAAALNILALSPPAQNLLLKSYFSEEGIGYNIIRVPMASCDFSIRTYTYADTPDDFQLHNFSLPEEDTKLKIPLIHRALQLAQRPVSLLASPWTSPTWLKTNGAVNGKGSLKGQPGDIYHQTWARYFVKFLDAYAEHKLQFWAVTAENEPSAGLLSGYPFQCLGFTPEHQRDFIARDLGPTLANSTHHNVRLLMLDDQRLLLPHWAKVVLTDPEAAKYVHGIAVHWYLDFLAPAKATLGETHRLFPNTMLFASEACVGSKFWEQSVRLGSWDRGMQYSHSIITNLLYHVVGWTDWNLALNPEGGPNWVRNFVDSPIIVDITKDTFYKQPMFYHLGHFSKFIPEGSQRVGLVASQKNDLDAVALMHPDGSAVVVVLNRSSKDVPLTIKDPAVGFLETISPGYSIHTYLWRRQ
Dual specificity protein kinase CLK4 (Homo sapiens), sequence (Q9HAZ1 whole entry, looked up): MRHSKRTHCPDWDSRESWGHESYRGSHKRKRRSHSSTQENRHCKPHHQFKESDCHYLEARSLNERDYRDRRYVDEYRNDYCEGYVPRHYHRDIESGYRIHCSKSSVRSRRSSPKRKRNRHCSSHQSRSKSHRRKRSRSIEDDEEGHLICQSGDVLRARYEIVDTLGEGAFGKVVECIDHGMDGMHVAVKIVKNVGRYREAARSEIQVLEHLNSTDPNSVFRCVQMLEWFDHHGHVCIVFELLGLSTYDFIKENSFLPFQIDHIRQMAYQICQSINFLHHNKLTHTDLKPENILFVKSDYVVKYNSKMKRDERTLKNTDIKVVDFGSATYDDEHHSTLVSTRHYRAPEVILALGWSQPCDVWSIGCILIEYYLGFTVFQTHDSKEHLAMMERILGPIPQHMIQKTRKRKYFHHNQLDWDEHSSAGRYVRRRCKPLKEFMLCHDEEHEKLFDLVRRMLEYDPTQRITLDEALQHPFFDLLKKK

SMILES: Oc1ccc2c(c1)OCC1(O)Cc3cc(O)c(O)cc3C21 (stereo unspecified)
- Potency [1]: inactive
- Potency [2]: inactive
- outcome [3]: inactive
- activity change, negative = inhibition ([4]; at 57.5 µM (top of the series)): 11.4% (inactive)
- max response [4, 18]: -15.6%
- max response [4, 19]: -7.12%
- Potency [5]: 79.4 µM (active)

SMILES: CN(C)CC/C=C1\c2ccccc2CSc2ccccc21
- activity change, negative = inhibition [6]: 28.4% [at 17.2 µM] (inactive)
- Potency [7]: inactive
- activity, negative = inhibition [8]: -0.2% [at 17.2 µM] (inactive)
- Potency [9]: > 20.6 µM (inactive)
- Potency [10]: > 20.6 µM (inactive)
- Potency [11]: inactive
- Potency [12]: inactive
- activity change, negative = inhibition ([4]; at 25.7 µM (top of the series)): -6.7% (inactive)
- max response [4, 18]: -12.7%
- max response [4, 19]: -19.8%
- Potency [5]: inactive

SMILES: O=c1ccc2ccc(O)cc2o1
- Potency [13]: inactive
- Potency [2]: inactive
- outcome [3]: inactive
- activity change, negative = inhibition ([4]; at 57.5 µM (top of the series)): 5.83% (inactive)
- max response [4, 18]: 11.1%
- max response [4, 19]: 19.2%
- Potency [5]: inactive

SMILES: COc1ccccc1CNc1ncnc2ccc(-c3cccc(C#N)c3)cc12
- Potency [14]: > 11.4 µM (inactive)
- Potency [7]: 0.251 µM (active)
- activity change, negative = inhibition [15]: -8.04% (inactive)
- activity, negative = inhibition [8]: -17.5% (inactive)
- Potency [9]: > 46 µM (inactive)
- Potency [10]: > 46 µM (inactive)
- Potency [11]: inactive
- Potency [13]: 7.94 µM (active)
- Potency [1]: inactive
- Potency [16]: 5.01 µM (active)
- activity change, negative = inhibition ([4]; at 57.5 µM (top of the series)): -12.8% (inactive)
- max response [4, 18]: -3.32%
- max response [4, 19]: -14.8%
- Potency [17]: inactive
- Potency [5]: inactive

SMILES: C[N+](C)(C)CC(O)CC(=O)O (stereo unspecified)
- Potency [2]: inactive
- outcome [3]: inactive
- activity change, negative = inhibition ([4]; at 57.5 µM (top of the series)): 3.18% (inactive)
- max response [4, 18]: 12.3%
- max response [4, 19]: 21.4%
- Potency [5]: inactive
